SMILES strings stand for the structures. Compounds without any hit were thinned out: in the full panel of roughly 79,000, 15% have a hit. A number with no mark means an inactive call. Rule as the data show it: active = growth inhibition above about 70%; inactive = the rest.

The first test in a line: NCI Yeast Anticancer Drug Screen. Data for the cln2 rad14 strain (AID 165).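 Also: 0% = growth equal to vehicle treated cultures.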 The note with it: S. cerevisiae cln2 rad14 strain, at 50.0 µM, stronger effect = higher value. The method, boiled down: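 Yeast strain cln2 rad14, bearing defects in cell cycle control and DNA repair, serves as the test system; values reflect growth inhibition compared with vehicle.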
For the molecule `O=C(NC(O)(C(F)(F)F)C(F)(F)F)c1ccccc1`, the growth inhibition was 0.9%.
Turning to `COC(=O)CCCC(NC(=O)c1ccc([N+](=O)[O-])cc1)C(=O)OC` (stereo not drawn), the growth inhibition was 5.45%.
On to `N#Cc1cnc(SCC(=O)O)nc1N`, for which the growth inhibition was 8.8%.
As to `Nc1ncnc2c1ncn2-c1ccccc1Cl`, the growth inhibition is -1.4%.
As for `CN(C)CCCNc1cc[n+](C)c2cccc([N+](=O)[O-])c12`, the growth inhibition is 20.4%.
Turning to `O=C(O)c1ccc([N+](=O)[O-])cc1OCc1ccccc1`, the growth inhibition is -39%.
Same read-out and setting: the value for `NC(=O)CCC(NS(=O)(=O)c1ccc(NC(=O)c2ccccc2)cc1)C(=O)O` (stereo not drawn) was 19.6%; that for `COc1ccc(NC(=O)CCC(=O)CC(=O)c2ccc(C)cc2)cc1` was -23.4%; that for `COc1cc(C(=O)Nc2c3ccccc3nc3ccccc23)cc(OC)c1OC` was -23.6%.
For `NNc1nc2ccccc2[nH]1`, the growth inhibition was -14.4%.
Turning to `CCOC(=N)CC(=O)Nc1ccccc1CC`, the growth inhibition is 4.05%.
With `CCOC(=O)C(C)C(=O)NCc1ccccc1` (stereo not drawn), the growth inhibition was -43.5%.
Turning to `O=C(Nc1cccc2ccccc12)OCC1CC1`, the growth inhibition was -6.2%.
On to `O=C=Nc1ccc(Cc2ccc(N=C=O)cc2)cc1` (tested in a mixture with another compound), for which the growth inhibition is 8.95%.
Still for that read-out and setting: the value for `Cc1cccc(NC(=O)NC(O)C(Cl)(Cl)Cl)c1` (stereo not drawn) was -43%.
Turning to `Brc1ccc(Br)nc1`, the growth inhibition was 8.05%.
On the same count and under the same terms, the figure for `CCCCCCCCCCCCc1c2ccccc2cc2ccccc12` is -11.4%; for `CCN(CC)c1ccccc1S(=O)(=O)O` it is -42.9%; for `c1cc2nc(c1)CSCCCCCCCCSC2` it is -10.1%.
`CC=C/C=C/[C@@H]1O[C@](O)([C@H](CC)C(=O)NC/C=C/C=C(\C)[C@@H](OC)[C@@H](C)[C@@H]2O[C@H](/C=C/C=C/C=C(\C)C(=O)c3c(O)cc[nH]c3=O)[C@H](O)[C@@H]2O)[C@H](O)[C@H](O)C1(C)C`: the growth inhibition was 36.2%.
For `CC(=O)c1ccco1`, the growth inhibition is -43%.
As to `N#CCCC(CCC#N)(CCC(CCC#N)(CCC#N)[N+](=O)[O-])[N+](=O)[O-]`, the growth inhibition is -11.6%.
Same read-out and setting: the figure for `O=C1NC(c2cccc3ccccc23)Nc2ccccc21` (stereo not drawn) is -6.6%.

Another test in a line: NCI Yeast Anticancer Drug Screen. Data for the bub3 strain (AID 167). The note with it: S. cerevisiae bub3 mutant strain, at 50.0 µM, stronger effect = higher value. The method, boiled down: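 Mutant yeast screening strain plus compound; vehicle-treated cultures serve as the 0% inhibition reference.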
Turning to `CC1CC(C)(C)OC(c2ccc(Cl)cc2)O1` (stereo not drawn), the growth inhibition was -12.4%.
Turning to `Cc1nc(N)sc1C(=O)/C=C\c1ccc2c(c1)OCO2`, the growth inhibition was 5.2%.
With `N#CCCC(=O)c1ccc[nH]1`, the growth inhibition is 1.3%.
Take `COc1cc(-c2ccc(N=Nc3ccc(N)nc3N)c(OC)c2)ccc1N=Nc1ccc(N)nc1N`: the growth inhibition was -1.45%.
Regarding `CCC(CC)C(=O)NC(=O)NC`, the growth inhibition was -8.05%.
On to `CCO/C=N/c1oc(-c2ccccc2)nc1C#N`, for which the growth inhibition is -12.1%.
Take `O=[N+]([O-])c1ccc2nc(Cl)cnc2c1`: the growth inhibition was 3.8%.
As to `NC(=O)C(N)C(N)=NCc1ccccc1` (stereo not drawn), the growth inhibition is -2.3%.
With `COC1=CC(=O)N(C(=O)C2CSC(C(CO)NC(=O)c3csc(/C=N/O)n3)=N2)C1` (stereo not drawn), the growth inhibition was -6.25%.
As for `O=C(C1CC=CCC1C(=O)N1CCCCC1)N1CCCCC1` (stereo not drawn), the growth inhibition is 9.1%.
For `COc1cc(C)c2c(c1)C=C[C@@H]1[C@@H]2CC[C@]2(C)C(=O)CC[C@@H]12`, the growth inhibition is -0.05%.
Consider `CCOC(=O)C1=C(N)n2c(s/c(=C/c3ccc(N(C)C)cc3)c2=O)=C(C(=O)OCC)C1c1ccc(N(C)C)cc1` (stereo not drawn), for which the growth inhibition was 3.4%.
Regarding `CC(=O)OCC1OC(Sc2nc3ncnc(N)c3[nH]2)C(OC(C)=O)C(OC(C)=O)C1OC(C)=O` (stereo not drawn), the growth inhibition was 4.5%.
For `COc1ccccc1/C=C/C(=O)c1sc(-c2cccnc2)nc1C`, the growth inhibition is 23.9%.
With `c1ccc2c(c1)n1nnnc1c1nnnn21`, the growth inhibition was 4.85%.
As for `CCCCOB(OCCCC)OCCCC`, the growth inhibition was -1.65%.
For `Cc1ccc(-c2ccc(C)cc2)cc1`, the growth inhibition is -36.9%.
For `O=C(NC(O)(C(F)(F)F)C(F)(F)F)c1ccccc1`, the growth inhibition is -7.05%.
With `COC(=O)CCCC(NC(=O)c1ccc([N+](=O)[O-])cc1)C(=O)OC` (stereo not drawn), the growth inhibition was 13.7%.
On to `N#Cc1cnc(SCC(=O)O)nc1N`, for which the growth inhibition is -36.2%.
Turning to `Nc1ncnc2c1ncn2-c1ccccc1Cl`, the growth inhibition was 0.75%.
Consider `CN(C)CCCNc1cc[n+](C)c2cccc([N+](=O)[O-])c12`, for which the growth inhibition is 13.8%.
`O=C(O)c1ccc([N+](=O)[O-])cc1OCc1ccccc1`: the growth inhibition was -3.4%.
In the case of `NC(=O)CCC(NS(=O)(=O)c1ccc(NC(=O)c2ccccc2)cc1)C(=O)O` (stereo not drawn), the growth inhibition is -5.7%.
The same measure, in the same setting: the value for `COc1ccc(NC(=O)CCC(=O)CC(=O)c2ccc(C)cc2)cc1` was 17.9%; that for `COc1cc(C(=O)Nc2c3ccccc3nc3ccccc23)cc(OC)c1OC` was -3.3%; that for `NNc1nc2ccccc2[nH]1` was 8.9%.
As for `CCOC(=N)CC(=O)Nc1ccccc1CC`, the growth inhibition is 12.1%.
`CCOC(=O)C(C)C(=O)NCc1ccccc1` (stereo not drawn): the growth inhibition is 9.35%.
Turning to `O=C(Nc1cccc2ccccc12)OCC1CC1`, the growth inhibition was -34.9%.
`O=C=Nc1ccc(Cc2ccc(N=C=O)cc2)cc1` (tested in a mixture with another compound): the growth inhibition was -0.5%.
For the molecule `Cc1cccc(NC(=O)NC(O)C(Cl)(Cl)Cl)c1` (stereo not drawn), the growth inhibition is -16.6%.
Turning to `Brc1ccc(Br)nc1`, the growth inhibition is -10.1%.
For the molecule `CCCCCCCCCCCCc1c2ccccc2cc2ccccc12`, the growth inhibition was 25.1%.
For `CCN(CC)c1ccccc1S(=O)(=O)O`, the growth inhibition is -6.85%.
With `c1cc2nc(c1)CSCCCCCCCCSC2`, the growth inhibition is 55%.
As for `CC=C/C=C/[C@@H]1O[C@](O)([C@H](CC)C(=O)NC/C=C/C=C(\C)[C@@H](OC)[C@@H](C)[C@@H]2O[C@H](/C=C/C=C/C=C(\C)C(=O)c3c(O)cc[nH]c3=O)[C@H](O)[C@@H]2O)[C@H](O)[C@H](O)C1(C)C`, the growth inhibition was 29.9%.
On to `CC(=O)c1ccco1`, for which the growth inhibition was 1.25%.
Still for that read-out and setting: the figure for `N#CCCC(CCC#N)(CCC(CCC#N)(CCC#N)[N+](=O)[O-])[N+](=O)[O-]` is 8.8%; for `O=C1NC(c2cccc3ccccc23)Nc2ccccc21` (stereo not drawn) it is 0.85%.

These data come from PubChem BioAssay (NCI).
